HT1080NT lethal: kills 2HG-producing HT-1080-NT fibrosarcoma cells; Potency, µM (top dose mostly 46.1 µM), for the others: top-dose activity, negative = less viability, hits mostly cytotoxic; HT-1080-NT fibrosarcoma viability, CellTiter-Glo ATP luminescence, 48 h; 360,000 compounds, 1.6% hits; AID 686970;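 further: NT is the 2HG producing partner of a matched IDH1 knockdown line; 0% = DMSO-treated cells and -100% = media-only wells without cells; nearly all actives have a fitted effect of over 55% in size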
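Viability of the 2HG-overproducing fibrosarcoma line after 48 hours of compound exposure at 37 degrees C was determined by luminescence with CellTiter-Glo, and concentration-effect curves were then fitted and categorized.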
KB-3-1 tox: kills parental KB-3-1 adenocarcinoma cells. 400,000 compounds, 1.4% hits. Potency, µM (top dose mostly 46.1 µM), most hits filed as cytotoxic. KB-3-1 viability, CellTiter-Glo ATP luminescence, 72 h; further: on the % scale 0 is the no-effect control and ±100 the full control effect; nearly all actives have a fitted effect of over 60% in size
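72 h, 37 °C compound treatment of KB-3-1 parental cells; CellTiter-Glo added, 10 min, luminescence read. Data corrected against DMSO-only plates and normalized before curve fitting.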
HT1080 IDH1KD tx: HT-1080 IDH1 knockdown cell toxicity (counter line). 360,000 compounds, 2% hits. Potency, µM (titrated, usually from 46.1 µM), for the others: at the highest dose activity, negative = toxicity, most hits filed as cytotoxic. HT-1080 IDH1 knockdown viability, ATP luminescence, 48 h;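 further: 0% = DMSO wells and -100% = cell-free medium wells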
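IDH1KD HT-1080 cells, 750/well, RPMI + 5% FBS; compound pinned after 2 h settling; 48 h, 37 °C; CellTiter-Glo luminescence; % activity normalised to DMSO and no-cell wells; curves fitted, classed by r2 and efficacy.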
MCF10A rerep: induces DNA re-replication in MCF 10a normal breast cells. MCF 10A DNA re-replication, Hoechst nuclear intensity, 48 h. Potency, µM (top dose mostly 46.1 µM), for inactives: at the highest dose activity, positive = re-replication, most hits filed as activators. 350,000 compounds, 2.9% hits; further: % of control where 0% means no effect; nearly all actives have a fitted effect of over 50% in size
KB-V1 cytotox: KB-V1 MDR subline cytotoxicity | KB-V1 MDR cells viability, CellTiter-Glo, 72 h | Potency, µM (doses to about 46.1 µM), most hits filed as cytotoxic | 400,000 compounds, 3.4% hits; further: on the % scale 0 is the no-effect control and ±100 the full control effect; nearly all actives have a fitted effect of over 60% in size
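Readout: CellTiter-Glo luminescence, 10 min after addition. Cells: KB-V1 MDR subline, 72 h at 37 degrees C with compound. Analysis: corrected, normalized data fitted to concentration-effect curves.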
SW480 rerep: induces DNA re-replication in SW480 colon adenocarcinoma cells; SW480 DNA re-replication, Hoechst DNA content imaging, 48 h; Potency, µM (top dose mostly 46.1 µM), without a hit: top-dose re-replication activation, most hits filed as activators; 340,000 compounds, 1.8% hits; further: % of control where 0% means no effect; nearly all actives have a fitted effect of over 55% in size
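Treated cells incubate 48 hr (37 C, 5% CO2), are stained 40 min with Hoechst, and nuclear fluorescence is enumerated; a rise in nuclei with high DNA signal marks re-replication.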
An asterisk follows results filed as active; i = inactive; ? = inconclusive; · = no result given; ! = a repeat was not active; [ ] = another dose, or the depositor's remark. Only some compounds are listed: those with a hit (about 8% of all), similar ones and a draw of the others. The call rests on the fitted dose curve; in most records, active means well fitted curve in the direction sought with a large enough effect; inconclusive means small, poorly fitted or top-dose-only effect, or another doubt; inactive means no such curve, though single readings can be large; an effect the other way counts as inactive or inconclusive. Potency means the concentration at half of the fitted maximal effect.

SMILES	HT1080NT lethal	KB-3-1 tox	HT1080 IDH1KD tx	MCF10A rerep	KB-V1 cytotox	SW480 rerep
CC(C)C[C@H](NC(=O)OC(C)(C)C)c1nnc(SCc2ccccc2)o1	-8%	i	-22%	430%[0.0737 µM]	?	2.6µM*
O=C(NCc1ccccn1)c1cn(-c2ccccc2)nc1-c1ccc(Cl)cc1	2%	i	-6%	?	3.7µM*	-8%
CC1CN(C(=O)c2cc(-c3ccncc3)nc3ccccc23)CC(C)O1 (stereo unspecified)	-3%	i	2%	5%	i	?
CCNC(=O)COC(=O)CCNC(=O)c1ccc(Cl)cc1	0%	i	3%	-2%	?	0%
Cc1nn2c(N3CCN(C)CC3)cc(C(C)(C)C)nc2c1-c1ccccc1	21µM*	?	16µM*	?	?	?
COc1cccc(C(NC(C)=O)c2ccc3cccnc3c2O)c1 (stereo unspecified)	-9%	3.7µM*	?	?	i	0.65µM*
NS(=O)(=O)c1ccc(CCNC(=O)CN2CCN(c3ccccc3F)CC2)cc1	7%	i	3%	-7%	i	-1%
N#CCCN(Cc1cccnc1)S(=O)(=O)c1ccc(S(=O)(=O)NC2CCCCC2)cc1	-9%	i	-3%	-2%	?	1%
CC(C)n1nc(C(=O)OCC(=O)N2CC(=O)Nc3ccccc32)c2ccccc2c1=O	8%	i	10%	-7%	i	-2%
COc1cc(/C=N/N(c2ccccc2)c2ccccc2)ccc1O	18µM*	?	16µM*	?	i	?
O=C(N/C(=C\c1cccs1)C(=O)N1CCCCCC1)c1ccccc1	-2%	i	2%	1%	i	-2%
COc1ccc(S(=O)(=O)N2CCC3(CC2)OCCN3S(=O)(=O)c2cccs2)cc1	-2%	i	5%	14%	8.2µM*	6%
COc1ccccc1NC(=O)c1cc([N+](=O)[O-])ccc1NCCN1C(=O)CCC1=O	2%	i	-1%	2%	i	-10%
Cc1ccc(NC(=S)c2nc3ccccc3[nH]2)cc1	-10%	?	-23%	?	23µM*	-5%
CC(C)CC1C(=O)N(Cc2cn(CCC3OCCCO3)nn2)CCS(=O)(=O)N1Cc1ccc(-c2ccccc2)cc1 (stereo unspecified)	1%	i	-1%	·	i	·
CC(C)(C)c1ccc(Cn2c(=N)n(CC(O)c3ccco3)c3ccccc32)cc1 (stereo unspecified)	23µM*	?	21µM*	?	?	?
COc1ccccc1CNC(=O)c1c2c(nc3ccccc13)C(=O)N(C1CCCCC1)C2	·	i	·	·	i	·
CN(C)c1ccc(NC(=S)Nc2ccc3c(c2)c(=O)n(C)n3-c2ccc(C(C)(C)C)cc2)cc1	?	i	18µM*	·	i	·
CCn1c(COc2ccc(OC)cc2)nc2ccccc21	-1%	i	-18%	12%	?	-2%
CCOC(=O)c1c(C)[nH]c(C(=O)OCC(=O)NCc2ccc(OC)c(OC)c2)c1C	-29%	?	?	23%	21µM*	19%
CC(C)(C)c1ccc(OCc2ccc(C(=O)N3CCOCC3)o2)cc1	?	i	?	9%	26µM*	?
O=C(Nc1cc2c(ccc3ccccc32)oc1=O)C1CCCCC1	0%	i	1%	-3%	i	3%
COc1ccc(C2=NNC(=Nc3cc(S(=O)(=O)N(C)C)ccc3C)SC2)c(OC)c1	?	?	?	4%	?	19%
CCN(Cc1ccccc1)C(=O)Cn1c(C(C)O)nc2ccccc21 (stereo unspecified)	1%	i	2%	0.73µM*	i	-32%
Nc1nnc(SCC(=O)Nc2nnc(-c3ccccc3)o2)s1	16%	i	2%	5%	i	-7%
SMILES	HT1080NT lethal	KB-3-1 tox	HT1080 IDH1KD tx	MCF10A rerep	KB-V1 cytotox	SW480 rerep
CC1(C)CCC(=O)N2CC[C@H]3C[C@H](OC(=O)Nc4ccccc4)C[C@@H]1[C@H]32	1%	i	-3%	-4%	18µM*!	-12%
Cc1ccc(NC(=O)c2cc(S(=O)(=O)NCCc3ccccc3)ccc2F)cc1Cl	16µM*	i	16µM*	17%	i	9%
O=C(COC(=O)c1ccc(N2CCOCC2)c([N+](=O)[O-])c1)Nc1ccc2c(c1)OCO2	?	?	26%	-2%	8.2µM*	0%
COc1ccc2c(C(=O)CN3CC(C)OC(C)C3)c[nH]c2c1 (stereo unspecified)	-6%	i	1%	-5%	i	-4%
N#CCCN1CCN(S(=O)(=O)c2ccc(S(=O)(=O)NCc3ccccc3)cc2)CC1	-2%	i	-7%	-1%	i	-16%
COc1ccccc1NS(=O)(=O)c1cc(NC(=O)C2CCC2)ccc1N1CCCCC1	-3%	i	1%	3%	i	-12%
C[C@H](NC(=O)OC(C)(C)C)c1nnc(SCc2c(F)cccc2Cl)o1	·	i	·	·	?	·
CC(Sc1nnc(-c2ccncc2)n1C)C(=O)NCC(=O)Nc1ccc(F)c(F)c1F (stereo unspecified)	5%	i	9%	·	i	·
Cc1cc(C)c(OCC(=O)OCC(=O)NC2CCCCCCC2)c(C)c1	2%	i	1%	-18%	i	-18%
COc1cc2cc(CN(Cc3cccs3)C(=S)Nc3ccc(C)cc3)c(=O)[nH]c2cc1OC	-13%	i	-5%	?	i	-4%
Cc1noc(C)c1S(=O)(=O)N(CC(=O)N1CCc2ccccc21)c1ccc(C(C)C)cc1	3%	i	2%	13%	i	2%
CC(O)Cn1c(=O)c2c(nc(Br)n2Cc2ccccc2)n(C)c1=O (stereo unspecified)	14µM*	i	20µM*	-3%	i	-10%
C(=C\c1ccco1)/C1=NN(c2ccccc2)C(c2ccco2)C1 (stereo unspecified)	-5%	i	-24%	2.1µM*	?	2.3µM*
Cc1cc(C(=O)COC(=O)c2ccc[nH]c2=O)c(C)n1-c1ccccc1	0%	i	-1%	-2%	18µM*	-38%
Cc1ccc2nc(Cl)c3cc(C(=O)N(CCN(C)C)Cc4ccco4)sc3c2c1	?	?	23µM*	16µM*	?	?
COc1cc(/C=C(\C#N)c2nc3ccccc3[nH]2)cc(OC)c1O	-4%	i	-3%	?	?	?
O=C(N/N=C/C=C\c1ccccc1)c1cnccn1	13%	i	17%	0%	i	0%
Cc1ccc(NC(=O)Cc2coc3ccc(C(C)C)cc23)cc1Cl	·	?	·	·	16µM*	·

Screening results as filed in PubChem.
